# Bioassay records (PubChem)
# Hits are enriched below; roughly 4.6% of the tested compounds scored in any of these assays.
# TIM10 inh: inhibits growth of TIM10 yeast strain; inhibition, % at 10 µM; S. cerevisiae TIM10 strain growth, BacTiter-Glo luminescence, 24 h; AID 463195; 1.4% of 330,000 active;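 active means inhibition of 40% or more at the single tested concentration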;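 further: wild-type TIM10 isogenic control strain grown at permissive 25 °C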
# SKKanGAS inh: blocks kanamycin growth of S. pyogenes SKKanGAS strain. BacTiter-Glo, 6 h. inhibition, % at 7.5 µM. 1.3% of 300,000 active. AID 1662;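 active means mean replicate score, as percent of positive control median, at least 50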;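 further: strain carries kanamycin resistance gene driven by streptokinase promoter and grows in 40 µg/ml kanamycin; loss of luminescence reflects streptokinase promoter inhibition or plain growth inhibition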
# tim10-1 inh: tim10-1 yeast growth inhibition; S. cerevisiae tim10-1 ts strain growth, BacTiter-Glo, 24 h; inhibition, % at 20 µM; 2.2% of 330,000 active;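 active means inhibition of at least 40%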;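 further: mutant grown at 25 °C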
# tim23-1 inh: tim23-1 yeast growth inhibition; S. cerevisiae tim23-1 growth, BacTiter-Glo luminescence, 24 h; AID 463212; 1.3% of 330,000 active; inhibition, % at 20 µM;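 active means growth inhibition of the mutant yeast at or above 50%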;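 further: temperature-sensitive mutant grown at 25 °C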
# PfHsp90 set2: growth inhibition of yeast expressing Plasmodium Hsp90; S. cerevisiae expressing PfHsp90, BacTiter-Glo ATP, 48 h; yeast lacking PDR1 and PDR3 efflux regulators; inhibition, % at 9.4 µM; 0.32% of 310,000 active; AID 504621;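 active means every replicate shows inhibition above about 80%, whatever the replicate mean, limit read from the data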
# V-ATPase pHluor: yeast V-ATPase proton transport regulation by pHLuorin; S. cerevisiae, pHLuorin cytosolic pH fluorescence; response, % at 10 µM; 0.37% of 350,000 active; AID 504577; in the data active means response mostly above about 7.3%, no sharp cut-off; inactive means mostly below about 5.4%; further: actives read high
# TIM10 conf: confirmation of TIM10 yeast growth inhibitors; shares compounds with TIM10 inh; S. cerevisiae tim10 strain growth, BacTiter-Glo luminescence, 24 h; inhibition, % at 10 µM; 63% of 4,600 active;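 active means inhibition of yeast growth at or above a set limit in either of two replicates at 10 µM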; further: this counterscreen used the strain with wild-type TIM10
# tim23-1 conf: tim23-1 yeast growth inhibition, confirmed. 83% of 4,400 active. S. cerevisiae tim23-1 growth, BacTiter-Glo luminescence, 24 h. shares compounds with tim23-1 inh. inhibition, % at 20 µM;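 active means inhibition above about 39% in either of two replicate wells at 20 µM, limit read from the data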;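 further: temperature-sensitive tim23-1 mutant grown at 25 °C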
# Hits are given with their value; – = inactive; · = no result given; + = active, no number.
SMILES,TIM10 inh,SKKanGAS inh,tim10-1 inh,tim23-1 inh,PfHsp90 set2,V-ATPase pHluor,TIM10 conf,tim23-1 conf
Cn1ncc2c(O/N=C(\N)c3ccc(C(C)(C)C)cc3)ncnc21,79,–,–,55,–,–,84,–
O=[N+]([O-])/C=C/c1c(OCc2ccccc2)ccc2ccccc12,72.7,70.0,–,60.7,–,–,–,47.3
COc1ccccc1N1CCN(/N=C/C=C/c2ccccc2[N+](=O)[O-])CC1,–,–,–,–,–,–,·,·
O=C(/C=C/c1ccccc1)Nc1ccc2c(c1)OCCO2,46,–,–,54,–,–,–,70
Cc1ccc(C(=O)N/C(=C\c2ccc3c(c2)OCO3)C(=O)Nc2ccc(C(=O)O)cc2)cc1,–,–,–,–,–,–,·,·
Cc1ccc(C)c(C(=O)Nc2cc(C)nn2-c2nc(C)cc(C)n2)c1,43,–,–,54,–,–,43,48
COc1ccc2c(c1)[C@@H]1[C@H](CO2)[C@H](c2ccccc2)[C@]2(C)C(=O)Nc3ccc(C)cc3C(=O)N12,42,·,–,58,–,–,35,57
c1ccc(N/N=C(\Cc2nc3ccccc3[nH]2)c2ccccc2)cc1,48,–,–,58,–,–,–,60
O=C(NC1CC1)c1sc2ccccc2c1Cl,–,–,–,–,–,–,·,·
CC1CCC(NC(=O)CCN2C(=O)C3C4C=CC(C4)C3C2=O)CC1 (stereo not drawn),–,–,–,–,–,–,·,·
c1ccc(Cn2nnc(CNc3ccccc3)c2-c2c(CNc3ccccc3)nnn2Cc2ccccc2)cc1,–,–,–,–,–,–,·,·
Cc1ccccc1OCC(=O)OCC(=O)Nc1cc(S(=O)(=O)N2CCCCC2)ccc1Cl,–,–,–,–,–,–,·,·
Cc1ccc(N2CCN(S(=O)(=O)c3ccc4c(c3)oc(=O)n4C)CC2C)cc1 (stereo not drawn),–,–,–,–,–,–,·,·
Cc1ccc(C)c(C(=O)COC(=O)c2n[nH]c3ccccc23)c1,–,·,–,58,–,–,·,49
CCC(C)Nc1ccc(NC(C)CC)cc1 (stereo not drawn),61,·,–,80,+,–,69,82
O=Cc1cn(-c2ccccc2)nc1-c1ccccc1,58,–,–,68,–,–,64,69
COc1ccc(OC)c2[nH]c(C(=O)N/N=C/c3ccccc3O)cc12,45,114,–,54,–,–,–,50
CCCCc1c(C)nc2ccc(C)cc2c1SCCC(=O)O,–,–,–,55,–,–,·,–
S=C(NC1CC1)NC1CCCc2ccccc21 (stereo not drawn),–,–,–,–,–,–,·,·
Cc1cc(S(=O)(=O)c2ccc([N+](=O)[O-])cn2)ccc1Br,44,–,–,86,–,8.7,61,81
O=C(CN1CCN(S(=O)(=O)c2ccc(Br)cc2)CC1)N/N=C/c1ccccc1C(=O)O,–,–,–,–,–,–,·,·
N#Cc1nc(-c2ccccc2F)oc1NCCc1ccccc1,66,–,–,57,–,–,61,78
CCOC(=O)c1c(-c2ccccc2Cl)csc1NC(=O)c1cc(S(=O)(=O)N2CCOCC2)ccc1C,–,–,–,–,–,–,·,·
O=[N+]([O-])c1ccc(O)c(/C=N/NC(=S)Nc2ccc(Cl)cc2Cl)c1,45.7,116.9,–,81.2,–,–,43.1,77.0
C[C@H](CO)N1C[C@H](C)[C@@H](CN(C)S(=O)(=O)c2cccs2)Oc2ccc(NS(=O)(=O)c3ccccc3)cc2C1=O,–,·,–,–,–,–,·,·
SMILES,TIM10 inh,SKKanGAS inh,tim10-1 inh,tim23-1 inh,PfHsp90 set2,V-ATPase pHluor,TIM10 conf,tim23-1 conf
Cc1cc([N+](=O)[O-])cc(/C=N\NC(=O)C2COc3ccccc3O2)c1O (stereo not drawn),45,106,–,67,–,–,36,70
CCN(CC)C(=O)CCSc1nnc(-c2ccncc2)o1,–,–,–,–,–,–,·,·
O=C(c1ccccc1)c1ccc(N2CCN(C(=O)c3ccc(F)cc3F)CC2)c(F)c1,·,·,·,·,·,–,·,·
O=C(CC1OC(=O)c2ccccc21)Nc1cc(Cl)ccc1N1CCCC1 (stereo not drawn),–,–,–,–,·,–,·,·
Oc1c(Br)cc(Br)cc1C=Nc1ccc2c(c1)OCO2,66,–,–,82,–,–,52,72
O=C(CCCCC(=O)NNC(=O)COc1ccccc1)NNC(=O)COc1ccccc1,–,–,–,–,–,–,·,·
Cc1ccc(S(=O)(=O)N(Cc2cccnc2)Cc2cc3ccccc3[nH]c2=O)cc1,–,–,–,–,–,–,·,·
COc1ccc2cc3cc(C(=O)NCc4cccs4)oc3nc2c1,–,–,–,–,·,–,·,·
C#CCOCCOCCOCCNc1nc(N2CCN(C(=O)[C@H](CC(N)=O)n3cc(C(N)[C@H](C)CC)nn3)CC2)nc(N2CCN(C(=O)[C@H](CC(N)=O)n3cc(C(N)[C@@H](C)CC)nn3)CC2)n1 (stereo partly drawn),–,·,–,–,–,–,·,·
CN(C)CCCN(C(=O)c1ccc(S(=O)(=O)N(C)C)cc1)c1nc2ccc(F)cc2s1,–,–,–,–,–,–,·,·
O=C(NCCC1=CCCCC1)c1cnccn1,–,–,–,–,–,–,·,·
Nc1c(C(=O)Nc2ccccc2)sc2nc(-c3ccco3)ccc12,67,–,–,64,·,–,63,85
CCn1c(-c2ccccc2)csc1=Nc1ccc(O)cc1,–,–,–,58,–,–,·,39
CC(C)C(NC(=O)c1c(F)cccc1F)C(=O)NCCc1ccc(S(N)(=O)=O)cc1 (stereo not drawn),–,–,–,–,–,–,·,·
CN(C)c1nc(SCC(=O)Nc2ccccc2)nc(N2CCOCC2)n1,–,–,–,–,–,–,·,·
CCOc1ccc(OCCC(=O)OCC(=O)NC2CCCC2)cc1,–,·,–,–,–,–,·,·
O=C(c1cccs1)N1CCN(c2nnc(-c3ccccc3)c3ccccc23)CC1,43,–,–,51,·,–,–,–
COC(=O)[C@@]12CCCCN1[C@H](c1ccc(-c3cccc(Cl)c3)c(OC)c1)[C@H]1C(=O)N(C)C(=O)[C@H]12,–,–,–,–,–,–,·,·
COc1ccc(Br)c(C=O)c1OS(=O)(=O)c1ccc(C)cc1,·,·,·,·,·,–,·,·
Cc1cccc(C)c1NC(=O)/C(C#N)=C/c1ccsc1,44,–,–,62,–,–,37,57
Cc1ccc(NC(=O)ON=C2CCCC2)cc1,54,–,–,53,–,–,68,47
Cc1nn(CC(=O)Nc2cccnc2)c(C)c1[N+](=O)[O-],–,–,–,–,–,–,·,·
CCc1ccn2cc(-c3cc(-c4ccccc4)no3)nc2c1,62,–,–,61,–,–,56,81
O=C(Nc1nc2ccccc2s1)C1c2ccccc2Oc2ccccc21,45,–,–,51,–,–,46,58
CCCC(=O)OCC1CN(Cc2ccco2)S(=O)(=O)c2c(F)cccc2O1 (stereo not drawn),·,·,·,·,–,–,·,·
O=C(NC1CCCCCC1)c1ccc(-n2cnnc2)cc1,–,–,–,–,–,–,·,·
C[C@@H]1CCCCO[C@@H](CN(C)S(C)(=O)=O)[C@@H](C)CN([C@H](C)CO)C(=O)c2cc(N(C)C)ccc2O1,·,·,·,·,·,–,·,·
